Results filed as inconclusive are left out. Where a call stands in place of a potency, no number is given. Activity calls are given as the source filed them. Unless noted, the call rests on the fitted dose curve; in most records, active means well fitted curve in the direction sought with a large enough effect; inconclusive means small, poorly fitted or top-dose-only effect, or another doubt; inactive means no such curve, though single readings can be large; an effect the other way counts as inactive or inconclusive.
Key:
[1] = Cytometric Cell-Based qHTS for Inhibitors of the mTORC1 Signaling Pathway in MEF (Tsc2-/-, p53-/-) Cells (AID 2660);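 further: Tsc2 and p53 null MEFs carrying empty vector with compound for 24 h; percent of cells above a phospho-rpS6 to PI ratio cutoff in each well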
Method in brief: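 Immunofluorescence qHTS of rpS6 Ser235/236 phosphorylation: MEFs (Tsc2-/-, p53-/-) treated 24 h, 37 C, in DMEM + 10% FBS. Alexa-488 signal normalized to PI count, referenced to rapamycin (7.5 nM) and DMSO; PI cell number recorded for viability.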

[2] = High Content Imaging Cell-Based qHTS for Inhibitors of the mTORC1 Signaling Pathway in MEF (Tsc2-/-, p53-/-) Cells (AID 2666); conditions: at 38.3 µM (top of the series);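 further: percent of cells scored positive for phospho-rpS6 Ser235/236 immunostaining by imaging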
Method in brief: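 Cells were plated, dosed with compound after 24 hrs, and incubated another 24 hrs at 37 degree Celsius. Fixed cells were immunostained for phospho-rpS6 Ser235/236 and counterstained, and the normalized signal was scored as % active cells against rapamycin and DMSO controls.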

[3] = High Content Imaging Cell-Based qHTS for Inhibitors of the mTORC1 Signaling Pathway in MEF Cells (AID 2667);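 further: Tsc2-/- p53-/- MEFs stably re-expressing wild-type Tsc2 exposed 24 h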
Method in brief: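 Immunofluorescence for rpS6 phosphorylation in MEFs of Tsc2-/-, p53-/- background rescued with WT Tsc2. Compound exposure lasted 24 hrs. Inhibition was scored against rapamycin-treated control wells.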

[4] = Cytometry Cell-Based qHTS for Inhibitors of the mTORC1 Signaling Pathway in MEF cells (AID 2668);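 further: Tsc2-/- p53-/- mouse embryonic fibroblasts stably re-expressing wild-type Tsc2; percent cells positive for phospho-rpS6 Ser235/236 relative to propidium iodide stain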
Method in brief: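 WT MEFs (Tsc2-/-, p53-/- stably re-expressing WT Tsc2) in DMEM + 10% FBS received compounds 24 hrs after plating, for 24 hrs at 37 degree Celsius. Fixed cells stained with Alexa-488 anti-phospho-rpS6 Ser235/236 and propidium iodide; laser-scanning cytometry read-out.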

[5] = target: Tumor susceptibility gene 101 protein (Homo sapiens) (UniProt Q99816); assay: qHTS Validation Assay for Iinhibitors of HIV-1 Budding by Blocking the Interaction of PTAP/TSG101 (AID 485342; calls by dose curve)
Tumor susceptibility gene 101 protein (Homo sapiens), sequence (Q99816 whole entry, looked up, the tested form may be a part): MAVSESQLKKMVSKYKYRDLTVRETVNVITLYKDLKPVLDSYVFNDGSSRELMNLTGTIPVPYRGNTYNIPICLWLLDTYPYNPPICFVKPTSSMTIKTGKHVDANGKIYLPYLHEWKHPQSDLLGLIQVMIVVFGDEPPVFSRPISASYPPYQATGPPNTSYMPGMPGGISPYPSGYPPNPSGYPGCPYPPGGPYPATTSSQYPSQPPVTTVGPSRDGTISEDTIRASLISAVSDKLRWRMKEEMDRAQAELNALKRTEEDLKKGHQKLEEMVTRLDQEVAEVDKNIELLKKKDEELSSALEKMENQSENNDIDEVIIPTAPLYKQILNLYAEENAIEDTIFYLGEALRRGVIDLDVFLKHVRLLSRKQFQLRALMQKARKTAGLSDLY
Method in brief: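 Tsg101 binding domain (10 uM final) in pH 7.5 HEPES/NaCl/Tween 20/EDTA/TCEP buffer was mixed with pin-transferred compounds, then FITC-labeled PTAP peptide (50 nM final) was added; after 20 min at r.t., fluorescence polarization was read.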

[6] = qHTS Validation Assay to Find Inhibitors of Chronic Active B-Cell Receptor Signaling (AID 485345; active means well fitted curve in the direction sought with a large enough effect in the main read-out, with a control signal flat, not every such curve was filed as active)
Method in brief: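 Read-out: ratio of filter-corrected green (IkappaBalpha fusion) to red (native) luciferase signal in doxycycline-induced TMD8 cells after 4 h at 37C. Titration spanned 46 uM–3 nM; Data were normalised to basal cells and 10 uM MG-132 wells.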

[7] = target: Thioredoxin reductase 1, cytoplasmic (Rattus norvegicus) (UniProt O89049); assay: qHTS Assay for Substrates of Mammalian Selenoprotein Thioredoxin Reductase 1 (TrxR1) (AID 488772);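 further: NADPH fluorescence in the first read after selenite addition and not the 8 min delta; a drop in NADPH fluorescence below the no-compound background marks a TrxR1 substrate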
Thioredoxin reductase 1, cytoplasmic (Rattus norvegicus), sequence (O89049 whole entry, looked up): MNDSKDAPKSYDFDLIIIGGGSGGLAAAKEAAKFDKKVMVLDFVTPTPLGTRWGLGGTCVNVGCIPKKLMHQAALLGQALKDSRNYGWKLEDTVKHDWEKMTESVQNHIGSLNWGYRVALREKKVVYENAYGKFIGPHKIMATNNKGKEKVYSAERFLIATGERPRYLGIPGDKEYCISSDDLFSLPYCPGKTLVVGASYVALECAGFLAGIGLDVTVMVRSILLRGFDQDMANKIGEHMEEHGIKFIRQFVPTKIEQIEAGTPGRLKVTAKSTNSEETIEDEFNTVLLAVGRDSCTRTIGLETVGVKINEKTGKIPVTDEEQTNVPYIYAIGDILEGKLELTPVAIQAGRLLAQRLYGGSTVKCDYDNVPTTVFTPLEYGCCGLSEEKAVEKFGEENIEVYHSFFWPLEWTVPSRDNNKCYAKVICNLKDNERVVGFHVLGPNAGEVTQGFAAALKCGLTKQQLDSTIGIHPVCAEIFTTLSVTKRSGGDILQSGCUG
Method in brief: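 Quantitative HTS in Tris-HCl buffer at pH 7.5 with EDTA and Tween-20, using rat TrxR1, 400 uM NADPH and 400 uM selenite (final). A fall in initial NADPH fluorescence relative to background marked substrate behaviour.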

[8] = target: Thioredoxin reductase 1, cytoplasmic (Rattus norvegicus) (UniProt O89049); assay: qHTS Assay for Inhibitors of Mammalian Selenoprotein Thioredoxin Reductase 1 (TrxR1) (AID 488773); conditions: Potency: inhibition; further: potency means the concentration at half of the fitted maximal effect; nearly all actives have a fitted effect of over 40% in size
Method in brief: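 Steps: enzyme (90 nM) plus NADPH (400 uM final), 5 min at ~22 deg C; compound added, 15 min; selenite (400 uM final) added; fluorescence followed for 8 min. Concentration-response curves derived from the normalized delta values.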

[9] = target: Flap endonuclease 1 (Homo sapiens) (UniProt P39748); assay: qHTS Validation Assay for the Inhibitors of Human Flap endonuclease 1 (FEN1) (AID 488816); further: potency means the concentration at half of the fitted maximal effect
Flap endonuclease 1 (Homo sapiens), sequence (P39748 whole entry, looked up): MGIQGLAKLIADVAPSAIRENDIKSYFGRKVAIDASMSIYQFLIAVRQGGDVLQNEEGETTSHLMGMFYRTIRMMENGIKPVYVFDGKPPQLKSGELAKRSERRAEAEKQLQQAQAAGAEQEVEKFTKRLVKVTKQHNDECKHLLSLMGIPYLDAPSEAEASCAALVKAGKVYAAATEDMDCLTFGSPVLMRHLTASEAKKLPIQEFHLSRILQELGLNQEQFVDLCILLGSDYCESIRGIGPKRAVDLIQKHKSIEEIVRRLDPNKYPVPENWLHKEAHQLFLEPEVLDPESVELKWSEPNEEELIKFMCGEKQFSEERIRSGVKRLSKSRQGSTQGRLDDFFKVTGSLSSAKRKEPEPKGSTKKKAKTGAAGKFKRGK
Method in brief: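 Readings taken at 0 and 15 min after starting the reaction with 50 nM (final) substrate supplied the signal. Compounds had first sat with 10 nM FEN1 reagent for 15 min at room temperature. Values come from Hill-equation concentration-response fits.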

[10] = target: M-phase phosphoprotein 8 (Homo sapiens) (UniProt Q99549); assay: qHTS Validation Assay for Inhibitors for MPP8 Chromodomain Interactions with Methylated Histone Tails (AID 488949); further: potency means the concentration at half of the fitted maximal effect; nearly all actives have a fitted effect of over 55% in size
Method in brief: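 MPP8 (50 nM) was preincubated with biotinylated H3(1-18)K9me3 peptide (50 nM) in PBS pH 7.4, 0.01% Tween-20 for 30 min at room temperature, then with compounds for 30 min; binding was detected by AlphaScreen.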

[11] = target: Chromobox protein homolog 1 (Homo sapiens) (UniProt P83916); assay: qHTS Validation Assay for Inhibitors of HP1-beta Chromodomain Interactions with Methylated Histone Tails (AID 488953); further: potency means the concentration at half of the fitted maximal effect; nearly all actives have a fitted effect of over 50% in size
Chromobox protein homolog 1 (Homo sapiens), sequence (P83916 whole entry, looked up): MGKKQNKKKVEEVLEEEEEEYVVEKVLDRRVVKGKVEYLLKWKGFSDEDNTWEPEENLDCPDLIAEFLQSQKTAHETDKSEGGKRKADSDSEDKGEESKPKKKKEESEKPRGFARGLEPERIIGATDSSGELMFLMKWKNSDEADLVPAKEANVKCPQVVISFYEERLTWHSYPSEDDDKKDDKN
Method in brief: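 50 nM HP1-beta + 50 nM biotin-H3(1-18)K9me3, PBS pH 7.4, 0.01% Tween-20, 30 min RT; compound added, 30 min RT; AlphaScreen beads 10 ug/mL final, 30 min dark; luminescence read.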

[12] = target: Methanococcus maripaludis chaperonin (MmCpn) (UniProt Q6LX38); assay: High-Throughput Screening for Modulators of Cytosolic Chaperonin Activity: MmCpn Primary Screen (AID 488978);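 further: 50 nM MmCpn enzyme hydrolysing 30 µM ATP at 37 °C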
Methanococcus maripaludis chaperonin (MmCpn), sequence (Q6LX38 1-543): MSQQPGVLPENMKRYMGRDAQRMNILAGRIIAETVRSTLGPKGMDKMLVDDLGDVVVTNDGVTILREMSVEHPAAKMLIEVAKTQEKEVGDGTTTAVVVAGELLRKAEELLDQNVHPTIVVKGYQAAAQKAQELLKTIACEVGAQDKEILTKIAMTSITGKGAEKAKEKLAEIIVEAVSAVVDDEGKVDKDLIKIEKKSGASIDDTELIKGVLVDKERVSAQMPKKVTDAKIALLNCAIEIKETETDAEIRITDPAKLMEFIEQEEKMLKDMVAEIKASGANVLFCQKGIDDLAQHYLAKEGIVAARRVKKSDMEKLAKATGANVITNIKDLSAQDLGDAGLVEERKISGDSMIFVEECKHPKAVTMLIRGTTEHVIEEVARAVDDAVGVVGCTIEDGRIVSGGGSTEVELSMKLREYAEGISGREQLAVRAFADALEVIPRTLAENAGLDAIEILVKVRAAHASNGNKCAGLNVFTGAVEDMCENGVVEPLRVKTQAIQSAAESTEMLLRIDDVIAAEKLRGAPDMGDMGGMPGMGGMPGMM
Method in brief: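 MmCpn (50 nM final) was preincubated with compound 5 min at RT, then 30 uM ATP (final) was added and the reaction ran 10 min at 37C. ADP produced was detected by Transcreener HTRF (ex 320 nm; em 590/665 nm).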

[13] = target: D(1A) dopamine receptor (Homo sapiens) (UniProt P21728); assay: HTS Assay for Allosteric Agonists of the Human D1 Dopamine Receptor: Primary Screen for Agonists (AID 488981)
D(1A) dopamine receptor (Homo sapiens), sequence (P21728 whole entry, looked up): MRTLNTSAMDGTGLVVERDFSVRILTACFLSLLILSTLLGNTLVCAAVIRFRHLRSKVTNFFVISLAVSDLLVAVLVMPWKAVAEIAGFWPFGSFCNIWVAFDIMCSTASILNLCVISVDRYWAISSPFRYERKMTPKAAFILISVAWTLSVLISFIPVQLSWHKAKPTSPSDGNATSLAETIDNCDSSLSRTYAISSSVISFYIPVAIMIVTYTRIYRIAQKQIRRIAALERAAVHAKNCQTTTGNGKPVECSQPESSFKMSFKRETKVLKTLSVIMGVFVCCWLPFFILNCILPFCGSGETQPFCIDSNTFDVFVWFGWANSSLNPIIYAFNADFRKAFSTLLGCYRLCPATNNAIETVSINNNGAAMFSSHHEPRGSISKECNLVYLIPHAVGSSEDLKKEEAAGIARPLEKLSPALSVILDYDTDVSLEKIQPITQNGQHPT
Method in brief: (§1)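 Calcium flux in an inducible, force-coupled HEK293 Trex D1 line (overnight at 30 C): agonist mode is the 180 s kinetic read after compound; potentiator mode is the following 180 s read after dopamine at EC20.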

[14] = target: D(1A) dopamine receptor (Homo sapiens) (UniProt P21728); assay: HTS Assay for Allosteric Agonists of the Human D1 Dopamine Receptor: Primary Screen for Potentiators (AID 488982)
Method in brief: as §1

[15] = target: D(1A) dopamine receptor (Homo sapiens) (UniProt P21728); assay: HTS Assay for Allosteric Agonists of the Human D1 Dopamine Receptor: Primary Screen for Antagonists (AID 488983);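 further: calcium flux response to an EC80 dopamine challenge measured with no-wash dye; nearly all actives have a fitted effect of over 65% in size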
Method in brief: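 Cells are induced with tetracycline and incubated overnight at 30 C, then loaded with calcium dye for 30 to 90 minutes at room temperature. Compound addition is followed by a 180 s read, then an EC80 dopamine addition and another 180 s read.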

[16] = Validation screen for small molecules that induce genotoxicity in human embryonic kidney (HEK293T) cells expressing luciferase-tagged ELG1 (AID 493106)
Method in brief: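 Luminescence from an ELG1-luciferase fusion serves as the read-out, rising when genetic stress elevates ELG1 protein. HEK293T reporter cells (2,000 per well) received 23 nL compound, incubated 16 hr at 37 °C, then ONE-Glo for 30 min at room temperature.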

[17] = target: ATPase family AAA domain-containing protein 5 (Homo sapiens) (UniProt Q96QE3); assay: Validation screen for small molecules that inhibit ELG1-dependent DNA repair in human embryonic kidney (HEK293T) cells expressing luciferase-tagged ELG1 (AID 493107);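 further: cells co-treated with the DNA-damaging agent 5-fluorouridine alongside compound; inhibitors lower the ELG1-luciferase luminescence signal; nearly all actives have a fitted effect of over 70% in size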
Method in brief: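 Luminescence from ONE-Glo, developed 30 min at room temperature, served as read-out of ELG1-luciferase levels. Beforehand, reporter HEK293T cells received 5-fluorouridine plus test compound for 16 hr at 37 °C.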

[18] = target: phosphoglycerate mutase (Leishmania major) (UniProt Q4Q090); assay: qHTS Validation Assay to Find Inhibitors of Phosphoglycerate Mutase (AID 504548);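 further: end-point luminescence from Kinase-GloPlus after the PGAM reaction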
phosphoglycerate mutase (Leishmania major), sequence (Q4Q090 1-553): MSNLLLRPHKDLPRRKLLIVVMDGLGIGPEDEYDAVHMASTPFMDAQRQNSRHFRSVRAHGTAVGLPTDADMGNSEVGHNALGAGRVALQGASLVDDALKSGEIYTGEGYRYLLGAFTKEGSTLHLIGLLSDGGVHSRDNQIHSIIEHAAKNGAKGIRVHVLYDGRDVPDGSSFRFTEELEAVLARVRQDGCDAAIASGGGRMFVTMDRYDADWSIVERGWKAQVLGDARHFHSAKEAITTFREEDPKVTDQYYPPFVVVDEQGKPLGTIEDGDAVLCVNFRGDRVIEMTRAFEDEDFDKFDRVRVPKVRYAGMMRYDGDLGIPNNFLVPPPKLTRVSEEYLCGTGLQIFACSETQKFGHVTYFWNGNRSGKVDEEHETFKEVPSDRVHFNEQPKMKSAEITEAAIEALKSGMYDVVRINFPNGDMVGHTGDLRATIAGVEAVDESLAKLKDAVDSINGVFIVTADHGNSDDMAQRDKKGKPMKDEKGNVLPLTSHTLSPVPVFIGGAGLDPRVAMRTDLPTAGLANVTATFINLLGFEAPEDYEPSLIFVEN
Method in brief: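 L. major PGAM (1.25nM final) was added to substrate buffer and pinned compound, incubated 45 minutes at room temperature, then Kinase-GloPlus added; luminescence read after 10 minutes. Buffer: 100 mM TEA pH 7.6, 5 mM MgCl2, 0.01% Tween-20.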

[19] = target: Ubiquitin carboxyl-terminal hydrolase 1 (Homo sapiens) (UniProt O94782); assay: Inhibitors of USP1/UAF1: Pilot qHTS (AID 504865);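 further: rhodamine fluorescence freed from ubiquitin-rhodamine substrate followed over time; top concentration of the series differs between compounds; nearly all actives have a fitted effect of over 35% in size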
Ubiquitin carboxyl-terminal hydrolase 1 (Homo sapiens), sequence (O94782 whole entry, looked up): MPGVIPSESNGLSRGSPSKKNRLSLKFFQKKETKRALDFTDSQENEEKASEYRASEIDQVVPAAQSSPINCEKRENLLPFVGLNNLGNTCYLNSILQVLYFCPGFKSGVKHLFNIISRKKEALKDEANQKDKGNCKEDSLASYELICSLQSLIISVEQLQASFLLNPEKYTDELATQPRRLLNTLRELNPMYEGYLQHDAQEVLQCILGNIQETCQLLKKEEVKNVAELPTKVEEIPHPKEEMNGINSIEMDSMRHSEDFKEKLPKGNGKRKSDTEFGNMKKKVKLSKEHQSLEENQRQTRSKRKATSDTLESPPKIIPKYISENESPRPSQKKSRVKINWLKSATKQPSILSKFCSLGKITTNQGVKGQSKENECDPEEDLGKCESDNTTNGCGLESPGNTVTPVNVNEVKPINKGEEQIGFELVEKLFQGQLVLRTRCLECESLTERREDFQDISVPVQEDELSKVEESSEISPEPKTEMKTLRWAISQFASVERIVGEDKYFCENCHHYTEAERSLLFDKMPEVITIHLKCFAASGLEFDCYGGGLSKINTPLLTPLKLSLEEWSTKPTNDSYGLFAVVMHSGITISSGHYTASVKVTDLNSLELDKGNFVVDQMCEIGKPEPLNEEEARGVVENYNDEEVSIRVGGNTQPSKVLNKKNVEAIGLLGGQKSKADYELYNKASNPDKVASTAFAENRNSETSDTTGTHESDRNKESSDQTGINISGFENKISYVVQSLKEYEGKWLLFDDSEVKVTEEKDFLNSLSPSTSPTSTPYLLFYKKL
Method in brief: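 USP1/UAF1 complex (1nM) preincubated with compound 15 min at room temperature, then Ub-Rho substrate (150nM final) added. Fluorescence read kinetically at 480/540 nm, 6 reads every 60 seconds. Buffer: 50mM HEPES pH 7.8, 0.5mM EDTA, 0.1 mg/ml BSA, 1mM TCEP, 0.01% Tween-20.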

[20] = NS1 protein of Zika virus - qHTS assay to identify small molecule inhibitors in human HEK 293 cells (AID 1347053); further: nearly all actives have a fitted effect of over 55% in size
Method in brief: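 Inhibition of NS1 expression was scored in HEK 293 cells given compound 1 h ahead of MR766 virus (MOI = 0.5). Following 24 h at 37 C, two anti-NS1 antibodies generated a TR-FRET signal, scaled between uninfected and infected controls.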

[21] = target: T1, Tyrosine-protein phosphatase non-receptor type substrate 1 (Homo sapiens) + Leukocyte surface antigen CD47 (Homo sapiens) (UniProt P78324+Q08722); assay: CD47-SIRPalpha protein protein interaction - HTRF assay qHTS validation (AID 1347058; active means well fitted curve in the direction sought with a large enough effect in the signal ratio, not every such curve was filed as active; the % refers to the signal ratio;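 further: recombinant soluble extracellular CD47 with His tag and biotinylated SIRPalpha domains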)
T1 sequence (P78324 whole entry, looked up, the tested form may be a part): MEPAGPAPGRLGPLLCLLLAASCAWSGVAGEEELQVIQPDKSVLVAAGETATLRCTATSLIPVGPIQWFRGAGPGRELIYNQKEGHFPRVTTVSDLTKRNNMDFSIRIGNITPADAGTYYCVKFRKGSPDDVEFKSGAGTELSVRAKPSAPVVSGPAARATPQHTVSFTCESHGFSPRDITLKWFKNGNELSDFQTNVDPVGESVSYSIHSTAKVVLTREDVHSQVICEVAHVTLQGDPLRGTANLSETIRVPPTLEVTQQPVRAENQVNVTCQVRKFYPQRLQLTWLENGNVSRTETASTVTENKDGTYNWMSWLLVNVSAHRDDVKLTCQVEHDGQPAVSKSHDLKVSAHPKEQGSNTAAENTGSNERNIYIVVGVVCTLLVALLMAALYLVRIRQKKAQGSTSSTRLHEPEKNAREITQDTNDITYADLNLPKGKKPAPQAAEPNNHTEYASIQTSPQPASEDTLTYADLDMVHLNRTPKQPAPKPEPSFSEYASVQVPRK
T1 sequence (Q08722 whole entry, looked up, the tested form may be a part): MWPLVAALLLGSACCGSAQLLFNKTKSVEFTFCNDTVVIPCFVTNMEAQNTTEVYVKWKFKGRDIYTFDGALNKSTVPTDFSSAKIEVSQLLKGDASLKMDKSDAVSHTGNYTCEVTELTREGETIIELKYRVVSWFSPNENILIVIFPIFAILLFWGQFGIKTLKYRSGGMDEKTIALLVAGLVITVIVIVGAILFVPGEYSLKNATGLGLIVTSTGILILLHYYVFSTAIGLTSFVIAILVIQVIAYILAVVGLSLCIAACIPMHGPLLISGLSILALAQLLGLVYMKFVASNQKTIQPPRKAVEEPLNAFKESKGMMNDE
Method in brief: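 TR-FRET read (Ch1/Ch2 ratio) of soluble extracellular CD47 and Avi-biotinylated SIRPalpha domains in PBS pH 7.4 with 0.05% IGEPAL; 7-point compound titration. Sequential 30 min room-temperature steps; non-biotinylated SIRPalpha as control inhibitor.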

[22] = target: T1, Tyrosine-protein phosphatase non-receptor type substrate 1 (Homo sapiens) + Leukocyte surface antigen CD47 (Homo sapiens); assay: CD47-SIRPalpha protein protein interaction - Alpha assay qHTS validation (AID 1347059);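 further: bead proximity luminescence from CD47 binding SIRPalpha after compound preincubation with SIRPalpha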
Method in brief: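 Binding is measured by AlphaScreen proximity: Ni-NTA acceptor beads capture His-CD47, streptavidin donor beads capture biotin-SIRPalpha. Each of three additions (SIRPalpha with compound, CD47, beads) incubates 30 min at room temperature protected from light.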

[23] = target: N-terminal Xaa-Pro-Lys N-methyltransferase 1 (Homo sapiens) (UniProt Q9BV86); assay: qHTS Assay for Inhibitors of N-terminal methyltransferase 1 (NTMT1): LOPAC validation of the NTMT1 SAHH-coupled ThioGlo3 Assay (AID 1347143);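 further: SAH from peptide methylation measured as thiol fluorescence via SAHH coupling and ThioGlo3; potency means the concentration at half of the fitted maximal effect; nearly all actives have a fitted effect of over 70% in size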
Method in brief: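 Inhibition of NTMT1 methylation of peptide SPKRIA is followed by converting SAH with SAHH and labelling the released thiol with ThioGlo3. Plates are read at 340/450nm before and 30 min after reagent addition, both at room temperature.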

[24] = test system: Zika virus NS2B-NS3 protease (unlinked); assay: Optimization of GU AMC qHTS for Zika virus inhibitors: Unlinked NS2B-NS3 protease assay (AID 1347151); further: nearly all actives have a fitted effect of over 80% in size
Method in brief: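 Noncovalent complex of NS2B hydrophilic domain and NS3 protease domain, 25 nM final, in 10 mM Tris-HCl pH 8.0, 0.01% Tween 20. AMC fluorescence change over 15 min at room temperature was fitted to a 4-parameter Hill equation.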

[25] = qHTS to identify inhibitors of the type 1 interferon - major histocompatibility complex class I in skeletal muscle: primary screen against the NCATS LOPAC collection (AID 1347405);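 further: lytic HiBiT luminescence reporting HLA-B protein level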
Method in brief: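 Luminescence from HiBiT fused to endogenous HLA-B in CRISPR-engineered human myoblasts served as the read-out. Cells received 4.0 ng/ml IFN-beta plus compound (seven concentrations, 1:4.3 steps, highest 46 uM final) for 24 hrs before lytic detection.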

[26] = qHTS for inhibitors of adenylyl cyclases using a fission yeast platform: a pilot screen against the NCATS LOPAC library (AID 1347410)
Method in brief: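 S. pombe CHP2027 (AC9-GNAS-PDE4D2) carrying a PKA-repressed fbp1-GFP reporter was exposed to LOPAC compounds (final up to 57 µM) for 18 h at 30C in the dark, in EMM with histidine, lysine and uracil; GFP gain-of-signal read by laser scanning cytometry.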

[27] = target: Calcium and integrin-binding protein 1 (Homo sapiens) (UniProt Q99828); assay: Validation qHTS for Identification of Calcium Integrin Binding protein 1 (CIB1) Competitor (AID 1508618)
Calcium and integrin-binding protein 1 (Homo sapiens), sequence (Q99828 whole entry, looked up): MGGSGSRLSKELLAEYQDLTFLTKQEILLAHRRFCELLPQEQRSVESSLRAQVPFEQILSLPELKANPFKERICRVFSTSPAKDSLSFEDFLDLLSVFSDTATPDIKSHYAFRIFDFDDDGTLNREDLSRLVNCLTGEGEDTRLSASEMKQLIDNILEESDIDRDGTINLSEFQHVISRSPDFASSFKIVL
Method in brief: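 CIB1-GST (1 uM final) incubated 15 min at room temperature with compounds (up to 114 uM), then FITC-labelled alphaIIb peptide (100 nM) added. FP read (Ex 480/Em 540) after 15 min, pH 7.4 buffer containing 5 mM CaCl2.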

[28] = target: Metallo-beta-lactamase type 2 (Klebsiella pneumoniae) (UniProt C7C422); assay: qHTS to identify inhibitors of the New Delhi Metallo-beta-lactamase (NDM): assay validation screen against the NCATS LOPAC Collection (AID 1794843); further: potency means the concentration at half of the fitted maximal effect
Method in brief: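 Absorbance at 485 nm from nitrocefin turnover (50 uM solution added), read at plateau, gives the read-out. Compounds in DMSO were incubated first with 2 nM final NDM-1 in pH 7.0 HEPES buffer containing 1 uM ZnSO4 and 0.01% Tween20.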

[29] = target: Glutathione peroxidase 1 (Homo sapiens) (UniProt P07203); assay: Primary qHTS Assay for Inhibitors of Recombinant Selenoprotein Glutathione Peroxidase 1 (GPX1) (AID 1845191); further: nearly all actives have a fitted effect of over 65% in size
Method in brief: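 10 nM GPX1 + cpd, 30 min RT; start w/ 1 mM GSH, 0.5 mM cumene hydroperoxide, 0.5 mM NADPH, 100 nM GR, 0.01% BSA; buffer 50 mM Tris-HCl pH 7.5, 2 mM EDTA, 150 mM NaCl; Fl 340/450, 0 & 15 min.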

[30] = target: Phospholipid hydroperoxide glutathione peroxidase GPX4 (Homo sapiens) (UniProt P36969); assay: Primary qHTS Assay for Inhibitors of Recombinant Selenoprotein Glutathione Peroxidase 4 (GPX4) (AID 1845192); conditions: outcome: dose series up to 50 µM unless noted; further: nearly all actives have a fitted effect of over 65% in size
Method in brief: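 NADPH consumption, followed by fluorescence at 340/450 nm between 0 and 15 min, reports GPX4 activity via coupled glutathione reductase (100 nM). Enzyme 200 nM was pre-exposed to compound 30 min; 0.5 mM cumene hydroperoxide and 1 mM GSH served as substrates.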

N.N.O=C(O)C1(C(=O)O)CCC1.[Pt+2]
outcome [1]: inactive | outcome [2]: inactive | Potency [3]: inactive | Potency [4]: inactive | outcome [5]: inactive | outcome [6]: inactive | outcome [7]: inactive | Potency [8]: 0.267 µM (active) | Potency [9]: 29.9 µM (active) | Potency [10]: 3.77 µM (active) | Potency [11]: 20 µM (active) | outcome [12]: inactive | outcome [13]: inactive | outcome [14]: inactive | outcome [15]: inactive | Potency [16]: inactive | Potency [17]: inactive | outcome [18]: inactive | Potency [19]: inactive | outcome [20]: inactive | outcome [21]: inactive | Potency [22]: inactive | Potency [23]: 12.6 µM (active) | Potency [24]: inactive | Potency [25]: inactive | outcome [26]: inactive | outcome [27]: inactive | Potency [28]: 3.98 µM (active) | Potency [29]: inactive | Potency [30]: inactive

From PubChem BioAssay (NCATS)
